# Source: PubChem BioAssay (Tox21)
# Values joined by “and” are separate entries in the source; they are usually repeats but may differ in a detail not shown here. Equal values may be shown once. Records with an inconclusive call do not appear. A call without a number means that no potency is given here. A structure can be active in one record and inactive in another. Active and inactive are the calls of the source. Unless noted, the call rests on the fitted dose curve; in most records, active means well fitted curve in the direction sought with a large enough effect in the repeat runs; inconclusive means weak or mixed curves; inactive means no such curve, though single readings can be large; an effect the other way counts as inactive or inconclusive.
# Tests used:
# [1] = qHTS assay to identify small molecule agonists of the hypoxia (HIF-1) signaling pathway - cell viability counter screen (AID 1224844; calls by dose curve; further: nearly all actives have a fitted effect of over 50% in size; further: potency means the concentration at half of the fitted maximal effect)
# Procedure, shortened: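 Cytotoxicity measured by CellTiter-Glo ATP luminescence in the wells also read for beta-lactamase signal. Cells were HRE-bla ME-180 (2,000/well, 0.5% dialyzed FBS), exposed to compounds for 17 h at 37C.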
# [2] = qHTS assay to identify small molecule agonists of H2AX (AID 1224845; active means well fitted activation curve with a large enough effect in the signal ratio in the repeat runs, not every such curve was filed as active; the % refers to the signal ratio; further: potency means the concentration at half of the fitted maximal effect)
# Procedure, shortened: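 Wild-type CHO-K1 cells, plated overnight, exposed 3hr at 37C to 15 concentrations (0.76% DMSO final). Lysed, then HTRF anti-pH2AX (S139) cryptate and anti-H2AX-d2 antibodies, 24 hr room temperature; 665/620 nm emission read.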
# [3] = qHTS assay to identify small molecule agonists of H2AX - cell viability counter screen (AID 1224847; calls by dose curve; further: nearly all actives have a fitted effect of over 30% in size; further: potency means the concentration at half of the fitted maximal effect)
# Procedure, shortened: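 CHO-K1 wt, 1000 cells/well, o/n 37C; cpds 15 conc, 3 h 37C, 0.76% DMSO; CellTiter-Glo, 30 min RT, luminescence.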
# [4] = qHTS assay to identify small molecule antagonists of the estrogen related receptor (ERR) signaling pathway from Tox21 library (AID 1224848); further: potency means the concentration at half of the fitted maximal effect; nearly all actives have a fitted effect of over 50% in size
# Procedure, shortened: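 Quantitative high-throughput format: ERR reporter cells (2,000/well) pre-incubated 6 h, treated 18 h at 37 C with compounds in DMSO alongside positive and negative controls, then read by ONE-Glo luminescence.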
# [5] = qHTS assay to identify small molecule agonists of the estrogen related receptor (ERR) signaling pathway from Tox21 library (AID 1224849; calls by dose curve; further: nearly all actives have a fitted effect of over 15% in size); details: ERR reporter cell line, ONE-Glo luciferase, 18 h
# Procedure, shortened: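 Luminescent agonist read-out (One-Glo, 30-minute room-temperature incubation) following 18-hour compound treatment at 37 C of the ERR cell line, which had been plated 6 hours before dosing.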
# [6] = qHTS RealTime-Glo MT Cell Viability Assay in HepG2 cells - 24 hour (AID 1224867); further: nearly all actives have a fitted effect of over 50% in size; further: potency means the concentration at half of the fitted maximal effect
# Procedure, shortened: (§1)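 qHTS, HepG2, 600 cells/well, RealTime-Glo (NanoLuc + prosubstrate) added with cells; 5 h preincubation; DMSO compound addition; 37 C; luminescence at 0/8/16/24/32/40 h.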
# [7] = A CellTox Green Cytotoxicity Assay to monitor cytotoxicity in HEK293 cells - 0 hour (AID 1224869); further: nearly all actives have a fitted effect of over 50% in size
# Procedure, shortened: (§2)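 Fluorescence from a DNA-binding dye excluded by viable cells was measured repeatedly in the same HEK293 wells (600 cells/well) during continuous compound exposure at 37 C. Each assay gives one read point: 0, 8, 16, 24, 32 or 40 h.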
# [8] = qHTS RealTime-Glo MT Cell Viability Assay in HepG2 cells - 40 hour (AID 1224870); further: nearly all actives have a fitted effect of over 50% in size; further: potency means the concentration at half of the fitted maximal effect
# Procedure, shortened: (§3)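 HepG2 cells (600/well) mixed with RealTime-Glo MT reagent, settled 5 h at 37 C/5% CO2 before compound addition. Nonlytic NanoLuc luminescence from viable-cell prosubstrate reduction read repeatedly during 40 h treatment at 37 C.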
# [9] = A CellTox Green Cytotoxicity Assay to monitor cytotoxicity in HEK293 cells - 40 hour (AID 1224871); further: nearly all actives have a fitted effect of over 45% in size; further: potency means the concentration at half of the fitted maximal effect
# Procedure, shortened: as §2
# [10] = qHTS RealTime-Glo MT Cell Viability Assay in HEK293 cells - 16 hour (AID 1224872); further: nearly all actives have a fitted effect of over 50% in size; further: potency means the concentration at half of the fitted maximal effect
# Procedure, shortened: (§4)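 Assay medium contained NanoLuc luciferase plus cell-permeant prosubstrate, added with HEK293 cells at 600 cells/well. After 5 h at 37 C/5% CO2 compounds were added; plates stayed at 37 C for 40 h with serial luminescence reads.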
# [11] = qHTS RealTime-Glo MT Cell Viability Assay in HepG2 cells - 8 hour (AID 1224873); further: nearly all actives have a fitted effect of over 55% in size; further: potency means the concentration at half of the fitted maximal effect
# Procedure, shortened: as §3
# [12] = qHTS RealTime-Glo MT Cell Viability Assay in HEK293 cells - 40 hour (AID 1224874); details: RealTime-Glo luminescence; max response: stronger effect = lower value; further: nearly all actives have a fitted effect of over 50% in size; further: potency means the concentration at half of the fitted maximal effect
# Procedure, shortened: (§5)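 Luminescence, which tracks viable cell number through reduction of the prosubstrate to a NanoLuc substrate, was read over continuous 37 C culture. Cells (600/well) were premixed with reagent and rested 5 h before 23 nL of compound in DMSO was pinned.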
# [13] = A CellTox Green Cytotoxicity Assay to monitor cytotoxicity in HEK293 cells - 24 hour (AID 1224875); further: nearly all actives have a fitted effect of over 45% in size; further: potency means the concentration at half of the fitted maximal effect
# Procedure, shortened: as §2
# [14] = A CellTox Green Cytotoxicity Assay to monitor cytotoxicity in HepG2 cells - 16 hour (AID 1224876); further: nearly all actives have a fitted effect of over 45% in size; further: potency means the concentration at half of the fitted maximal effect
# Procedure, shortened: (§6)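 Real-time cytotoxicity: fluorescence of a cell-impermeant cyanine dye binding DNA of dead HepG2 cells, measured repeatedly (0–40 h) during compound exposure at 37 C. Cells seeded 600/well with reagent, dosed after 5 h.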
# [15] = qHTS RealTime-Glo MT Cell Viability Assay in HepG2 cells - 32 hour (AID 1224877); further: nearly all actives have a fitted effect of over 55% in size; further: potency means the concentration at half of the fitted maximal effect
# Procedure, shortened: as §1
# [16] = A CellTox Green Cytotoxicity Assay to monitor cytotoxicity in HepG2 cells - 24 hour (AID 1224878); further: nearly all actives have a fitted effect of over 45% in size; further: potency means the concentration at half of the fitted maximal effect
# Procedure, shortened: as §6
# [17] = A CellTox Green Cytotoxicity Assay to monitor cytotoxicity in HepG2 cells - 40 hour (AID 1224879); further: nearly all actives have a fitted effect of over 40% in size; further: potency means the concentration at half of the fitted maximal effect
# Procedure, shortened: as §6
# [18] = qHTS RealTime-Glo MT Cell Viability Assay in HEK293 cells - 0 hour (AID 1224880)
# Procedure, shortened: as §5
# [19] = qHTS assay to identify small molecule agonists of the hypoxia (HIF-1) signaling pathway (AID 1224846; active means well fitted activation curve with a large enough effect in the signal ratio in the repeat runs, not every such curve was filed as active; the % refers to the signal ratio)
# Procedure, shortened: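 Compounds added to ME-180 cells carrying hypoxia-response-element beta-lactamase reporter (0.5% dialyzed FBS, 5 h preplating), 17 h at 37C; agonist activity detected by CCF4-AM B/G FRET read-out.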
# [20] = qHTS RealTime-Glo MT Cell Viability Assay in HEK293 cells - 32 hour (AID 1224868); further: nearly all actives have a fitted effect of over 50% in size; further: potency means the concentration at half of the fitted maximal effect
# Procedure, shortened: as §4
# [21] = at 92.4 µM (top of the series) unless noted
compound,measurement,setting,value
O=c1[nH]c2ccccc2n1C1CCN(CCCC(c2ccc(F)cc2)c2ccc(F)cc2)CC1,Potency,[1],21.9 µM (active)
same,Potency,[2],inactive
same,Potency,[3],45 µM (active)
same,Potency,[4],10.9 µM (active) and 13.3 µM (active)
same,"activity change, positive = activation",[5]; at 42.5 µM (top of the series),-52.6% (inactive)
same,"activity change, positive = activation",[5]; at 92.4 µM (top of the series),-79.9% (inactive)
same,Potency,[6],43.6 µM (active) and inactive
same,Potency,[7],inactive
same,Potency,[8],30.9 µM (active) and inactive
same,Potency,[9],49 µM (active) and inactive
same,Potency,[10],13.8 µM (active) and 19 µM (active)
same,Potency,[11],43.6 µM (active) and inactive
same,Potency,[12],17.4 µM (active) and 16.9 µM (active)
same,Potency,[13],inactive
same,Potency,[14],49 µM (active) and inactive
same,Potency,[15],34.7 µM (active) and inactive
same,Potency,[16],43.6 µM (active) and inactive
same,Potency,[17],19.5 µM (active) and 21.3 µM (active)
same,Potency,[18],inactive
CCCN(CCC)CCc1c[nH]c2ccccc12,Potency,[1],inactive
same,Potency,[2],inactive
same,outcome,[19],inactive
same,Potency,[6],inactive
same,Potency,[20],inactive
same,Potency,[7],inactive
same,Potency,[9],inactive
same,Potency,[10],inactive
same,Potency,[11],inactive
same,max response,[12],-15.2% (inactive)
same,Potency,[13],inactive
same,Potency,[14],inactive
same,Potency,[15],inactive
same,Potency,[16],inactive
BrCBr,Potency,[1],inactive
same,Potency,[2],inactive
same,outcome,[19],inactive
same,Potency,[6],inactive
same,Potency,[20],inactive
same,Potency,[7],inactive
same,Potency,[8],inactive
same,Potency,[9],inactive
same,Potency,[10],inactive
same,Potency,[11],inactive
same,max response,[12],10.5% (inactive)
same,Potency,[13],inactive
same,Potency,[14],inactive
same,Potency,[15],inactive
same,Potency,[17],inactive
same,Potency,[18],inactive
Clc1ccc(COC(Cn2ccnc2)c2ccc(Cl)cc2Cl)cc1 (configuration not stated),Potency,[1],32.3 µM (active) and 34.5 µM (active) and inactive
same,Potency,[2],inactive
same,Potency,[3],66.6 µM (active) and 56.4 µM (active)
same,Potency,[4],20.2 µM (active) and 21.6 µM (active) and 18.8 µM (active)
same,"activity change, positive = activation",[5]; at 42.5 µM (top of the series),-55.4% (inactive)
same,"activity change, positive = activation",[5]; at 92.4 µM (top of the series),-77.5% (inactive) and -81.9% (inactive)
same,Potency,[6],43.5 µM (active)
same,Potency,[20],18.2 µM (active) and 24.4 µM (active) and 9.52 µM (active)
same,Potency,[7],inactive
same,Potency,[8],48.8 µM (active)
same,Potency,[9],45.7 µM (active) and 54.7 µM (active) and inactive
same,Potency,[10],20.4 µM (active) and 19.4 µM (active)
same,Potency,[11],43.5 µM (active)
same,Potency,[12],16.2 µM (active) and 24.4 µM (active)
same,Potency,[14],54.7 µM (active)
same,Potency,[15],48.8 µM (active)
same,Potency,[17],45.7 µM (active) and 54.7 µM (active) and 16.9 µM (active)
same,Potency,[18],inactive
CN(C)C(=S)[S-].CN(C)C(=S)[S-].[Cu+2],Potency,[1],2.67 µM (active)
same,Potency,[2],2.45 µM (active)
same,Potency,[3],27.5 µM (active)
same,Potency,[6],2.67 µM (active)
same,Potency,[20],1.34 µM (active)
same,cytotoxicity,[7],-8.31% [at 15.8 µM] (inactive)
same,Potency,[8],2.38 µM (active)
same,Potency,[9],2.38 µM (active)
same,Potency,[10],1.89 µM (active)
same,Potency,[11],6.7 µM (active)
same,Potency,[12],1.19 µM (active)
same,Potency,[13],2.38 µM (active)
same,Potency,[14],4.23 µM (active)
same,Potency,[15],2.67 µM (active)
same,Potency,[16],2.38 µM (active)
same,Potency,[17],2.67 µM (active)
C[C@]12CC[C@H](O)C[C@H]1CC[C@@H]1[C@@H]2C[C@@H](O)[C@]2(C)[C@@H](C3=CC(=O)OC3)CC[C@]12O,Potency,[1],11 µM (active)
same,Potency,[2],inactive
same,Potency,[3],inactive
same,Potency,[4],3.06 µM (active)
same,"activity change, positive = activation",[5]; [21],-63.4% (active)
same,Potency,[6],inactive
same,Potency,[7],inactive
same,Potency,[8],inactive
same,Potency,[9],inactive
same,Potency,[12],0.776 µM (active)
same,Potency,[13],inactive
same,Potency,[14],inactive
same,Potency,[15],inactive
same,Potency,[16],inactive
same,Potency,[17],inactive
same,Potency,[18],inactive
CCOP(=O)(NC(C)C)Oc1ccc(SC)c(C)c1 (configuration not stated),Potency,[1],inactive
same,Potency,[2],inactive
same,Potency,[6],inactive
same,Potency,[20],12.3 µM (active)
same,Potency,[7],inactive
same,Potency,[8],inactive
same,Potency,[11],inactive
same,Potency,[12],13.8 µM (active)
same,Potency,[13],inactive
same,Potency,[15],inactive
same,Potency,[18],inactive
N#CCCO,Potency,[1],inactive
same,Potency,[2],inactive
same,outcome,[19],inactive
same,Potency,[6],inactive
same,Potency,[20],inactive
same,Potency,[7],inactive
same,Potency,[9],inactive
same,Potency,[10],inactive
same,Potency,[11],inactive
same,max response,[12],5.8% (inactive)
same,Potency,[13],inactive
same,Potency,[15],inactive
same,Potency,[17],inactive
CC(=O)C(Cl)(Cl)Cl,Potency,[1],inactive
same,Potency,[2],inactive
same,Potency,[4],5.9 µM (active)
same,"activity change, positive = activation",[5]; [21],-67.8% (inactive)
same,Potency,[6],inactive
same,Potency,[7],inactive
same,Potency,[8],inactive
same,Potency,[9],inactive
same,Potency,[11],inactive
same,Potency,[13],inactive
same,Potency,[14],inactive
same,Potency,[15],inactive
same,Potency,[16],inactive
same,Potency,[17],inactive
